The full list was thinned out, with hits kept by preference.
GIRK2 activator – GIRK2 channel activators by thallium flux | P48051 | HEK293 GIRK2/NPY4 cells, thallium flux fluorescence | activation (% efficacy), % for hits at 37.5 µM | 34,000 tested, under 10 active;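 active means primary screen hit, no activity in plain HEK293 cells, and in GIRK2-only cells above 5% efficacy rising with concentration; inactive means the rest, including fluorescent compounds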;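 further: efficacy is normalized control-subtracted fluorescence 15 s after thallium addition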
AMPAR-TARP mod – modulators of AMPA receptor GluA2-stargazin complexes; 40,000 tested, 3.5% active; calls only at 30 µM; O88602+P19491; AID 1259245; HEK293 GluA2+stargazin, membrane potential dye (FDSS), glutamate EC50; hits were called plate by plate, in both directions;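 active means any of four per-well response measures lying three or more SD from its plate-wide compound average, in either direction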
Large screens that a line does not name were inactive.

Cc1ccc(-n2ncc3c(=O)n(NC(=O)c4ccc(C(F)(F)F)cc4)cnc32)cc1	none
COc1ccc(NC(=O)CSc2nnc(C)c3ccccc23)c(OC)c1	none
Cc1cc(NC(=O)C(=O)NCCc2ccc(S(N)(=O)=O)cc2)no1	none (no result: GIRK2 activator)
O=C(NNC(=O)c1cccn(Cc2ccc(F)cc2)c1=O)c1ccc2ccccc2c1	none
Cc1cc(NC(=O)C(C)Oc2ccccc2)n(-c2nc(-c3ccc4c(c3)OCO4)cs2)n1 (centres undefined)	none
Cn1c(=O)c(C(=O)Nc2ccc(Oc3ccccc3)cc2)cc2cccnc21	none
Cc1nnc(NC(=O)Cn2cnc(-c3cccs3)cc2=O)s1	none
Cc1ccc(N2C(=O)CCS2(=O)=O)cc1S(=O)(=O)NCCc1c[nH]c2ccccc12	none
CN(C1CCCC1)S(=O)(=O)c1ccc(C(=O)Nc2nc3cc4c(cc3s2)OCO4)cc1	none (no result: GIRK2 activator)
CN1CCc2c(sc(NC(=O)c3ccc(Cl)cc3)c2-c2nc3ccccc3s2)C1	none (no result: GIRK2 activator)
CC1Cc2cc(-c3cc(CC(=O)NCc4cc(-c5cccs5)on4)no3)ccc2O1 (centres undefined)	none
COc1cccc(C(CNC(=O)c2cccc3ccccc23)N2CCOCC2)c1 (centres undefined)	AMPAR-TARP mod active (no result: GIRK2 activator)
Cc1cccc(CN(c2ccc3c(c2)OCO3)S(=O)(=O)c2ccc3nncn3c2)c1	AMPAR-TARP mod active
COc1ccc(S(=O)(=O)N2CCCCCC2)c(C)c1C	none (no result: GIRK2 activator)
COc1ccc(CC(=O)Nc2ccc(CC(=O)N(C)C)cc2)cc1	none
Clc1ccc2c(c1)C1CC(c3cccs3)=NN1C(c1ccncc1)O2 (centres undefined)	none
O=C(Cc1cccc2ccccc12)NCC1(O)CCc2ccccc21 (centres undefined)	none (no result: AMPAR-TARP mod)
Cc1ccc(Cl)cc1NC(=O)Cn1c(=O)n(C2CC2)c(=O)c2nscc21	AMPAR-TARP mod active
COc1ccc(OC)c(-c2ccc(=O)n(Cc3cccc4ccccc34)n2)c1	AMPAR-TARP mod active
COc1cccc(C(CNS(=O)(=O)c2ccc3c(c2)OCCO3)N2CCOCC2)c1 (centres undefined)	none
C=CCn1c(C2CC(=O)N(CCc3ccccc3)C2)nc2ccccc21 (centres undefined)	none (no result: GIRK2 activator)
O=C(CCS(=O)(=O)c1ccc(Cl)cc1)Nc1nnc(-c2ccccn2)o1	AMPAR-TARP mod active
Cc1ccc(-c2noc(-c3cn(CC(=O)NCc4ccc(Cl)cc4)c4nc(C)ccc4c3=O)n2)cc1	none
COc1ccc(S(=O)(=O)NCC2(O)CCCC2)cc1OC	none
CCOc1ccc(-c2ccc(=O)n(CC(=O)Nc3ccccc3Cl)n2)cc1	none
COc1ccc(-c2nnc(NC(=O)C3CCCN3S(C)(=O)=O)o2)c(OC)c1 (centres undefined)	none
O=C(NCCc1ccccc1)C(=O)NCc1cccs1	none
CC(C)CCN1C(=O)C(C)(C)COc2ccc(NC(=O)COc3ccc(Cl)cc3)cc21	none (no result: GIRK2 activator)
O=C(Nc1ccc2c(c1)N(C(=O)C1CC1)CC2)c1ccc2c(c1)OCO2	none
Cc1nnc(NC(=O)Cc2csc(Nc3ccccc3)n2)s1	AMPAR-TARP mod active
O=C(CCn1c(=O)sc2ccccc21)NCCCN1CCOCC1	none
CCCc1cc(NCC2CCCO2)n2c(nc3ccccc32)c1C#N (centres undefined)	AMPAR-TARP mod active
CC1(C)CC2CC(C)(CN2Cc2c(O)ccc3ccccc23)C1 (centres undefined)	AMPAR-TARP mod active (no result: GIRK2 activator)
CCc1nnc(NS(=O)(=O)c2ccc(NC(=O)c3ccc([N+](=O)[O-])o3)cc2)s1	none (no result: GIRK2 activator)
COc1ccc(C)c2sc(N(CCN3CCOCC3)C(=O)c3ccc([N+](=O)[O-])s3)nc12	AMPAR-TARP mod active (no result: GIRK2 activator)
COc1ccc(NS(=O)(=O)c2cccc([N+](=O)[O-])c2)cc1	none (no result: GIRK2 activator)
Cc1cccc(Nc2ccc(N3CCN(C(=O)c4c(F)cccc4F)CC3)nn2)n1	none (no result: AMPAR-TARP mod)
CCCNC(=O)CSc1ccnc2c1c(=O)n(C)c(=O)n2C	none
O=C(c1csc(Nc2ccc(OC(F)F)cc2)n1)N1CCCC1	AMPAR-TARP mod active
O=C(NCC1(c2ccccc2)CCOCC1)c1c(F)cccc1F	none
CC(=O)c1cc2cc(Cl)ccc2o1	none
CC(=Nc1ncccc1C)c1c(O)[nH]c(=O)[nH]c1=O	none (no result: AMPAR-TARP mod)
Cn1c(=O)c2c(nc3n2CC(c2ccc(F)cc2)=NN3CC(N)=O)n(C)c1=O	AMPAR-TARP mod active (no result: GIRK2 activator)
COc1ccccc1NC(=O)Nc1cccc(-c2ccc(N3CCN(C)CC3)nn2)c1	none
O=C(NCCn1ncc2c(N3CCN(c4ncccn4)CC3)ncnc21)C1CC1	none
O=C(Nc1cccc(-c2cnc3n2CCC3)c1)c1ccc2c(c1)OCO2	AMPAR-TARP mod active
COc1ccccc1NC(=O)c1nn(-c2ccc(F)cc2)cc1OCc1ccccc1	AMPAR-TARP mod active
COc1cc(/C=C2\Oc3cc(OC(=O)c4ccccc4F)ccc3C2=O)cc(OC)c1OC	AMPAR-TARP mod active (no result: GIRK2 activator)
Cc1cccc(Cn2nc3ccc(S(=O)(=O)N4CCCC4)cn3c2=O)c1	none
Cc1cc(C(=O)Nc2ccc3c(c2)OCC(C)(C)C(=O)N3C)c(C)o1	none
CCCCOc1ccc(NC(=O)Nc2ccc3c(c2)CCCN3S(=O)(=O)c2ccccc2)cc1	none (no result: GIRK2 activator)
O=C(Nc1ccc([N+](=O)[O-])cc1)C(=O)N1CCN(c2ccc(F)cc2)CC1	AMPAR-TARP mod active (no result: GIRK2 activator)
Cc1cc(NS(=O)(=O)c2cccs2)ccc1N1CCCC1=O	none
O=C(Cc1cc(-c2ccc3c(c2)OCCO3)on1)NCc1cccs1	AMPAR-TARP mod active
CC(C)(C)c1ccc(S(=O)(=O)Nc2ccc3c(c2)N(C(=O)C2CC2)CC3)cc1	AMPAR-TARP mod active
COCCN1CCC(CNC(=O)c2cccc(C(F)(F)F)c2)CC1	none (no result: GIRK2 activator)
CC(C)CCN1C(=O)C(C)(C)COc2ccc(NC(=O)c3cc(=O)c4ccccc4o3)cc21	AMPAR-TARP mod active
O=C(NCC1CCN(C(=O)c2cc3ccccc3o2)CC1)c1ccc2nsnc2c1	AMPAR-TARP mod active
CCn1nc(C)cc1C(=O)Nc1ccc(OC)cc1	none
COc1ccc(C(=O)Nn2cnc3c(cnn3C(C)(C)C)c2=O)cc1OC	none
OC(COc1ccc2cc(Br)ccc2c1)CN1CCN(c2ccccn2)CC1 (centres undefined)	AMPAR-TARP mod active (no result: GIRK2 activator)
CC(C)(C)c1cc(NC(=O)Cc2ccccc2Cl)n(CCO)n1	none
COc1ccc(C(=O)Nc2cc3c4c(c2)CCC(=O)N4CCC3)cc1OC	none
CN1C(=O)C(C)(C)COc2cc(NC(=O)c3ccc4nsnc4c3)ccc21	AMPAR-TARP mod active
O=C(NCC(O)Cc1ccccc1)Nc1ccccc1C(F)(F)F (centres undefined)	none
Cc1ccc(N2CCCn3c2nc2c3c(=O)n(CC(=O)c3ccccc3)c(=O)n2C)cc1C	none (no result: GIRK2 activator)
CSCCC(C)(O)CNS(=O)(=O)c1ccc(Cl)s1 (centres undefined)	AMPAR-TARP mod active
Cc1cc(C)cc(OCC(O)Cn2c(C3CC(=O)N(Cc4ccccc4)C3)nc3ccccc32)c1 (centres undefined)	none
COC(=O)c1sccc1S(=O)(=O)N(CC(=O)Nc1cccc(OC)c1)c1ccc(Cl)cc1	AMPAR-TARP mod active
Cc1ccc(C)c(Sc2cc(N3CCC(C(=O)NCCN4CCCC4)CC3)ncn2)c1	none
N#C/C(=C\c1ccc(O)cc1)c1nc2ccccc2s1	none (no result: GIRK2 activator)
Cc1nnc(NC(=O)CCc2csc(NS(=O)(=O)c3ccccc3)n2)s1	AMPAR-TARP mod active
COc1cc(CSc2c(C)cnc3c2c(=O)n(C)c(=O)n3C)cc(OC)c1	none

High-throughput results from PubChem.
